In PubChem BioAssay (EPA / NIEHS) one finds outcome and AC50 data, which are given here for 4 compounds.

Records with an inconclusive call do not appear. Active and inactive are the calls of the source. How the source made its calls, unless noted: active means hit-call score of the fitted dose curve at least 0.9, where 1 is the maximum; inactive means score below 0.9.

Read-out in assay [1]: Interferon-gamma inducible Protein 10 (IP10), CXCL10 (gene 3627)
The assay is described as follows: BSK_KF3CT_IP10: BioMAP Diversity Plus: KF3CT Assay for Interferon-gamma inducible Protein 10 (IP10) Biomarker Activity (AID 2283068). Conditions: primary human keratinocytes with fibroblasts; actives raise or lower the signal. Put shortly: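 ELISA read-out of IP-10 after 24 h chemical dosing of human skin primary co-culture (keratinocytes, foreskin fibroblasts). Gain or loss of signal relative to DMSO, bidirectional curve fit.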

Read-out in assay [2]: Interleukin-1 alpha (IL1a), IL1A (gene 3552)
The assay can be described thus: BSK_KF3CT_IL1a: BioMAP Diversity Plus: KF3CT Assay for Interleukin-1 alpha (IL1a) Biomarker Activity (AID 2283070). Conditions: primary human keratinocytes with fibroblasts; actives raise or lower the signal. Put shortly:
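Primary human keratinocyte plus foreskin fibroblast co-culture, dosed and measured at 24 h in 96-well plates. IL-1a level quantified by ELISA; bidirectional fit relative to DMSO.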

Read-out in assay [3]: TIMP metallopeptidase inhibitor 2 (TIMP2), TIMP2 (gene 7077)
The assay is described as follows: BSK_KF3CT_TIMP2: BioMAP Diversity Plus: KF3CT Assay for TIMP metallopeptidase inhibitor 2 (TIMP2) Biomarker Activity (AID 2283071). Conditions: primary human keratinocytes with fibroblasts; actives raise or lower the signal. Put shortly: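 Co-culture of human primary keratinocytes and foreskin fibroblasts, measured 24 h after chemical dosing. TIMP-2 quantified by ELISA and fitted in both directions relative to DMSO. Cytotoxicity checked in parallel cultures by SRB total-protein staining.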

Read-out in assay [4]: Matrix Metallopeptidase 9 (MMP9), MMP9 (gene 4318)
The assay is described as follows: BSK_KF3CT_MMP9: BioMAP Diversity Plus: KF3CT Assay for Matrix Metallopeptidase 9 (MMP9) Biomarker Activity (AID 2283074). Conditions: primary human keratinocytes with fibroblasts; actives raise or lower the signal. Put shortly: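 Human keratinocyte and foreskin fibroblast co-culture exposed to chemicals for 24 h; MMP9 biomarker measured by ELISA, bidirectional fitting relative to DMSO; cytotoxicity tracked by SRB total protein staining in parallel cultures.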

Read-out in assay [5]: urokinase plasminogen activator (uPA), PLAU (gene 5328)
The assay is described as follows: BSK_KF3CT_uPA: BioMAP Diversity Plus: KF3CT Assay for urokinase plasminogen activator (uPA) Biomarker Activity (AID 2283075). The note with it: primary human keratinocytes with fibroblasts; actives raise or lower the signal. Put shortly:
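Primary human keratinocyte/foreskin fibroblast co-culture exposed to chemical; uPA measured by ELISA at 24 h. Bidirectional fit versus DMSO, with parallel SRB total-protein staining for cytotoxicity.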

Read-out in assay [6]: CD40, CD40 (gene 958)
The assay is described as follows: BSK_LPS_CD40: BioMAP Diversity Plus: LPS Assay for CD40 Biomarker Activity (AID 2283076). The note with it: primary human HUVEC with PBMC; actives raise or lower the signal. Put shortly: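 Primary human umbilical vein endothelial cells co-cultured with peripheral blood mononuclear cells, LPS-stimulated, were dosed with chemical and read 24 h later. CD40 levels were measured by ELISA and fitted bidirectionally against DMSO as negative control and baseline.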

Read-out in assay [7]: E-selectin (Homo sapiens) (UniProt P16581)
The assay is described as follows: BSK_LPS_Eselectin: BioMAP Diversity Plus: LPS Assay for Eselectin Biomarker Activity (AID 2283077). Conditions: primary human HUVEC with PBMC; actives raise or lower the signal. Put shortly:
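Human umbilical vein endothelial cells co-cultured with peripheral blood mononuclear cells under LPS stimulation; E-selectin measured by ELISA 24 h after chemical dosing. Activity fitted bidirectionally against DMSO as negative control and baseline.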

A short description of assay [8]: BSK_LPS_SRB: Viability Assessment in the BioMAP Diversity Plus: LPS Assay (AID 2283079).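 Further: total protein by sulforhodamine B absorbance as a cytotoxicity measure; measured one day after compound addition; fitted in both directions against DMSO so loss or gain of signal counts.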 Conditions: primary human HUVEC with PBMC. Put shortly:
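Human umbilical vein endothelial cells co-cultured with PBMC (LPS system) were dosed for 24 h. Total protein was stained with 0.1% sulforhodamine B after 10% TCA fixation, read at 560 nm, and fitted bidirectionally against DMSO baseline.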

Read-out in assay [9]: Macrophage colony-stimulating factor (MCSF), CSF1 (gene 1435)
The assay can be described thus: BSK_LPS_MCSF: BioMAP Diversity Plus: LPS Assay for Macrophage colony-stimulating factor (MCSF) Biomarker Activity (AID 2283083). Conditions: primary human HUVEC with PBMC; actives raise or lower the signal. Put shortly:
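Human umbilical vein endothelial cells co-cultured with peripheral blood mononuclear cells were exposed to compound for 24 h. M-CSF levels were measured by ELISA, and bidirectional curve fitting used DMSO as the negative control and baseline.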

Read-out in assay [10]: Tissue Factor, F3 (gene 2152)
The assay is described as follows: BSK_LPS_TissueFactor: BioMAP Diversity Plus: LPS Assay for Tissue Factor Biomarker Activity (AID 2283084). Conditions: primary human HUVEC with PBMC; actives raise or lower the signal. Put shortly: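 Human umbilical vein endothelial cells co-cultured with peripheral blood mononuclear cells were dosed and stimulated with LPS. Cell-surface CD142 was quantified by ELISA at 24 h. Activity was fitted bidirectionally against DMSO baseline.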

Read-out in assay [11]: Tumor necrosis factor (Homo sapiens) (UniProt P01375)
The assay is described as follows: BSK_LPS_TNFa: BioMAP Diversity Plus: LPS Assay for Tumour Necrosis Factor alpha (TNFa) Biomarker Activity (AID 2283085).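 On AC50: TNFa protein level quantified by ELISA in the co-culture.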 Conditions: primary human HUVEC with PBMC; actives raise or lower the signal. Put shortly:
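Human umbilical vein endothelial cells co-cultured with PBMC and stimulated with LPS. TNFa was measured by ELISA 24 h after chemical dosing, fitted bidirectionally relative to DMSO.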

Read-out in assay [12]: Vascular cell adhesion molecule 1 (VCAM1), VCAM1 (gene 7412)
The assay is described as follows: BSK_LPS_VCAM1: BioMAP Diversity Plus: LPS Assay for Vascular cell adhesion molecule 1 (VCAM1) Biomarker Activity (AID 2283086). The note with it: primary human HUVEC with PBMC; actives raise or lower the signal. Put shortly:
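Human umbilical vein endothelial cells co-cultured with PBMC and stimulated with LPS; VCAM-1 measured by ELISA 24 h after dosing. Bidirectional curve fitting against DMSO baseline; cytotoxicity tracked in parallel by SRB total-protein staining.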

Read-out in assay [13]: CD38, CD38 (gene 952)
The assay is described as follows: BSK_SAg_CD38: BioMAP Diversity Plus: SAg Assay for CD38 Biomarker Activity (AID 2283087). Conditions: primary human HUVEC with PBMC; actives raise or lower the signal. Put shortly:
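Human HUVEC plus PBMC co-culture stimulated with superantigen; CD38 measured by ELISA 24 h after chemical dosing. Fluorescence read-out, bidirectional fit against DMSO; cytotoxicity tracked in parallel by SRB and Alamar Blue.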

Read-out in assay [14]: CD40, CD40 (gene 958)
The assay is described as follows: BSK_SAg_CD40: BioMAP Diversity Plus: SAg Assay for CD40 Biomarker Activity (AID 2283088). The note with it: primary human HUVEC with PBMC; actives raise or lower the signal. Put shortly: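 Human umbilical vein endothelial cells co-cultured with PBMC; CD40 levels measured by ELISA with fluorescence read-out 24 h after chemical dosing. Gain or loss of signal fitted bidirectionally against DMSO baseline.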

Read-out in assay [15]: CD69, CD69 (gene 969)
The assay can be described thus: BSK_SAg_CD69: BioMAP Diversity Plus: SAg Assay for CD69 Biomarker Activity (AID 2283089). The note with it: primary human HUVEC with PBMC; actives raise or lower the signal. Put shortly: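 Primary human vascular co-culture (umbilical vein endothelium with peripheral blood mononuclear cells) exposed to test chemical for 24 h. CD69 levels quantified by fluorescence ELISA; DMSO served as negative control for bidirectional fitting.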

Read-out in assay [16]: E-selectin (Homo sapiens) (UniProt P16581)
The assay can be described thus: BSK_SAg_Eselectin: BioMAP Diversity Plus: SAg Assay for Eselectin Biomarker Activity (AID 2283091). The note with it: primary human HUVEC with PBMC; actives raise or lower the signal. Put shortly:
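HUVEC co-cultured with PBMC, compound dosed then read at 24 h; E-selectin measured by ELISA. Activity fitted bidirectionally against DMSO as negative control and baseline.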

Assay [17] is described as follows: BSK_SAg_PBMCCytotoxicity: PBMC Cytotoxicity Assessment in the BioMAP Diversity Plus: SAg Assay (AID 2283093).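 Further: PBMC viability measured as Alamar Blue reduction fluorescence at 546/580 nm; fitted both ways against DMSO so a hit may be loss or gain of signal.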 Conditions: primary human HUVEC with PBMC. Put shortly:
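HUVEC/PBMC co-culture; PBMC exposed to chemical 1 h before SEB and TSST-1 activation (20 ng/mL each), incubated 90 h, then Alamar Blue 6 h, fluorescence 546/580 nm. Bidirectional fit versus DMSO baseline.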

Read-out in assay [18]: Interleukin-8 (IL8), CXCL8 (gene 3576)
The assay can be described thus: BSK_SAg_IL8: BioMAP Diversity Plus: SAg Assay for Interleukin-8 (IL8) Biomarker Activity (AID 2283094). The note with it: primary human HUVEC with PBMC; actives raise or lower the signal. Put shortly: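 Human umbilical vein endothelial cells co-cultured with PBMC, stimulated with superantigen; IL-8 measured by ELISA 24 h after chemical dosing. Bidirectional fitting versus DMSO; SRB staining in parallel cultures tracks cytotoxicity.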

Assay [19] can be described thus: BSK_SAg_Proliferation: Cell Proliferation Assessment in the BioMAP Diversity Plus: SAg Assay (AID 2283095). The note with it: primary human HUVEC with PBMC. Put shortly:
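Human umbilical vein endothelial cells co-cultured with PBMC; sulforhodamine B total-protein staining (0.1% SRB after 10% TCA fixation, absorbance 560 nm) at 96 h in sub-confluent culture. Fitted bidirectionally against DMSO.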

Assay [20] concerns the target Steroid hormone receptor ERR1 (Homo sapiens) (UniProt P11474). The assay is described as follows: ATG_ERRa_TRANS: Attagene TRANS-FACTORIAL HepG2 Assay for human Estrogen-Related Receptor alpha (ERRa) (AID 2282971; active means hit-call score of the fitted dose curve at least 0.9, where 1 is the maximum). Conditions: HepG2 Attagene TRANS reporter, ERRa transactivation. Put shortly: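 HepG2 cells transiently transfected with multiplexed GAL4-UAS reporter units reading chimeric ERRa-Gal4 activity; 24 h compound exposure. Reporter mRNA measured by RT-PCR, 6-FAM labelling, HpaI digest and capillary electrophoresis; gain of signal fitted versus DMSO baseline.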

Sequence of E-selectin (Homo sapiens) (P16581 whole entry, looked up): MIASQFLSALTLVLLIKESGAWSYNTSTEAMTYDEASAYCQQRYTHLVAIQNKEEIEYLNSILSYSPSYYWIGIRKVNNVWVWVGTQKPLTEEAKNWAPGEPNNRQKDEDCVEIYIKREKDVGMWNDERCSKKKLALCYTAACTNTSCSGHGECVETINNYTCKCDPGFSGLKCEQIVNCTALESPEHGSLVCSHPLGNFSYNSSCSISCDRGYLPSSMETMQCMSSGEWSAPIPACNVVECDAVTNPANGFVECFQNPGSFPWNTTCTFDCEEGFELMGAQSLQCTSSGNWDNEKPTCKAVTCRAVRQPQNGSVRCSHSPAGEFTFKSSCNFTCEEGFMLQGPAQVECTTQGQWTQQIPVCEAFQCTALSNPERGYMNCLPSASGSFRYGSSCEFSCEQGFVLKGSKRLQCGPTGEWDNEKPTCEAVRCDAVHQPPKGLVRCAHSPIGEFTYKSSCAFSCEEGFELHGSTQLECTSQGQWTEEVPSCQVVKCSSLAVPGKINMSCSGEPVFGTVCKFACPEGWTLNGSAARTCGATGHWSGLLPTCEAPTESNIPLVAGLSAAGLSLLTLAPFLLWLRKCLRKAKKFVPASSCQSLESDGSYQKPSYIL
Sequence of Tumor necrosis factor (Homo sapiens) (P01375 whole entry, looked up): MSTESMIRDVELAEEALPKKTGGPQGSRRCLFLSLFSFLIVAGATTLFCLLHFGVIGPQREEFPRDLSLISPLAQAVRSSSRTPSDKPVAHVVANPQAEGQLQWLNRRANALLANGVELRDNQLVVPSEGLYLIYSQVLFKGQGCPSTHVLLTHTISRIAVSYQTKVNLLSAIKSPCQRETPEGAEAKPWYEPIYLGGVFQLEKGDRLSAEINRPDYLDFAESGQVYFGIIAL
Sequence of Steroid hormone receptor ERR1 (Homo sapiens) (P11474 whole entry, looked up, the tested form may be a part): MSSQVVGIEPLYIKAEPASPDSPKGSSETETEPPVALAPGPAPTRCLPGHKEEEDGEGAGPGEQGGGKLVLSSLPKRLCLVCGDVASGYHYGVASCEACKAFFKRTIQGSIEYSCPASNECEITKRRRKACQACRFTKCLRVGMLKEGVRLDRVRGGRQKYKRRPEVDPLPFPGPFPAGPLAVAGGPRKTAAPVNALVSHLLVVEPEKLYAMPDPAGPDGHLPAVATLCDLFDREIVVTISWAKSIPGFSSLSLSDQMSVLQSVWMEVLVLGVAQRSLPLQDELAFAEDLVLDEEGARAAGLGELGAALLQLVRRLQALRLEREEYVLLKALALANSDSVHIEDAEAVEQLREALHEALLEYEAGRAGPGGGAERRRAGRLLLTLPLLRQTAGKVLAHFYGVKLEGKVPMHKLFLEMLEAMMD

On to `C=CCN(CC=C)C(=O)C(Cl)Cl`, for which the outcome in [1], in assay [2], in assay [3], in assay [4], in assay [5] and in assay [6] was inactive. The result in assay [7], in [8], in assay [9], in assay [10], in assay [11] and in assay [12] was inactive. In addition, the result in [13], in assay [14], in assay [15], in assay [16], in assay [17] and in assay [18] was inactive. In addition, in assay [19], the result was inactive.

For the compound `CC1(C)C(=O)NC(=O)NC1=O`, in [20], the compound was called inactive.

With `CCCOC(=O)c1ccccc1C(=O)OCCC`, the result in assay [1], in assay [2], in [3], in assay [4], in assay [5] and in [6] was inactive. The outcome in [7], in [8], in assay [10], in assay [12], in [13] and in assay [14] was inactive. Moreover, the outcome in [15], in assay [16], in assay [17], in assay [18] and in [19] was inactive. Besides, the AC50 (commonly the concentration giving half of the maximal activity seen) in assay [9] is 7.39 µM (active); in assay [11] it was 20 µM (active).

Consider `N#CCCCCC#N`, for which the outcome in assay [1], in [2], in assay [3], in assay [4], in assay [5] and in assay [6] was inactive. In addition, the result in assay [7], in assay [8], in [9], in assay [10], in assay [11] and in [12] was inactive. For the same compound, the outcome in [13], in assay [14], in [15], in assay [16], in assay [17] and in [18] was inactive. Besides, in assay [19], the outcome was inactive.
